# TDP1 cell noCPT = qHTS for Inhibitors of human tyrosyl-DNA phosphodiesterase 1 (TDP1): qHTS in cells in absence of CPT; DT40 Tdp1-/- hTDP1 cells, no CPT, ATP luminescence, 48 h; Potency, µM (titrated, usually from 46.2 µM), without a hit: top-dose activity change, negative = growth inhibition, usual class: inhibitors; hit rate 15% among 420,000; AID 686978, 2013; note: potency is the fitted concentration of half-maximal effect; nearly all actives have a fitted effect of over 55% in size
#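 A cellular qHTS used chicken DT40 cells lacking endogenous Tdp1 but carrying stably transfected human TDP1. Compounds were applied without camptothecin, and cell growth kinetics were judged by ATP-dependent luminescence after ≥48 hr.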
# IL1B secr inh = inflammasome signaling inhibition, IL-1 beta readout; THP-1 LPS/ATP IL-1B secretion, AlphaLISA, 16 h; active compounds read low; activity change, % at 57.5 µM; hit rate 4.7% among 360,000; in the data active = activity change below about -50%; inconclusive = mostly about -30% to -49%
#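 THP-1 cells pretreated 1 hr with compounds (up to 57.5 uM final), then stimulated with LPS (250 ng/mL final) plus ATP (1.25 mM final); secreted IL-1B measured by AlphaLISA after 16 hr, decreased signal indicating inhibition.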
# TDP1 cell CPT = growth inhibition of DT40 Tdp1-/-;hTDP1 cells with camptothecin (screen for TDP1 inhibitors) | Potency, µM (titrated, usually from 46.2 µM), inactives show at the top dose activity change, negative = growth inhibition, most hits filed as inhibitors | hit rate 12% among 420,000 | chicken DT40 Tdp1-/-;hTDP1 cells + 20 nM CPT, ATP luminescence, 48 h; note: potency is the fitted concentration of half-maximal effect; nearly all actives have a fitted effect of over 55% in size
#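 Cell growth measured by CellTiter-Glo luminescence after a minimum 48 h, 37 C compound exposure with 20 nM CPT in Tdp1-knockout DT40 cells stably expressing hTDP1, seeded 400/well; qHTS titration format.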
# CtBP-E1A inh = CtBP/E1A binding inhibition; AlphaScreen GST-E1A/His-CtBP binding, 1536-well; active compounds read low; activity change, % (no concentration beside the values); hit rate 0.49% among 340,000; AID 651724; in the data active = activity change below about -65%; inconclusive = mostly about -30% to -63%
#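 Steps: dispense buffer (Tris pH 8.0, NaCl 300 mM, TCEP 1 mM, BSA, Tween 20); add 5X protein mix (GST-E1A, His-CtBP, 125 nM each); pin 23 nL compound; 2 h at 37 °C, dark; add 5X beads (50 ug/mL); 1 h; read.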
# TDP1 inh = inhibitors of human tyrosyl-DNA phosphodiesterase TDP1; Q9NUW8; recombinant TDP1, AlphaScreen DNA substrate cleavage; Potency, µM (series often up to 130 µM), for the others: at the highest dose activity change, negative = inhibition, usual class: inhibitors; hit rate 0.28% among 350,000; AID 485290; note: potency is the fitted concentration of half-maximal effect; nearly all actives have a fitted effect of over 40% in size
#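 Tdp1 1 nM final; 15 min RT w/ cpd; substrate 15 nM, 5 min; beads 10 ug/ml, 10 min; AlphaScreen read. Neg ctrl: no enzyme.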
# Six1-Eya2 inh = blocks human Six1 binding to Eya2 | Q15475+O00167 | AlphaScreen GST-Six1/His-Eya2 binding, biochemical; active compounds read low | activity change, % (no concentration beside the values) | hit rate 0.56% among 360,000 | AID 651725; in the data active = activity change below about -65%; inconclusive = mostly about -30% to -63%
# Target sequence (O00167 whole entry, looked up): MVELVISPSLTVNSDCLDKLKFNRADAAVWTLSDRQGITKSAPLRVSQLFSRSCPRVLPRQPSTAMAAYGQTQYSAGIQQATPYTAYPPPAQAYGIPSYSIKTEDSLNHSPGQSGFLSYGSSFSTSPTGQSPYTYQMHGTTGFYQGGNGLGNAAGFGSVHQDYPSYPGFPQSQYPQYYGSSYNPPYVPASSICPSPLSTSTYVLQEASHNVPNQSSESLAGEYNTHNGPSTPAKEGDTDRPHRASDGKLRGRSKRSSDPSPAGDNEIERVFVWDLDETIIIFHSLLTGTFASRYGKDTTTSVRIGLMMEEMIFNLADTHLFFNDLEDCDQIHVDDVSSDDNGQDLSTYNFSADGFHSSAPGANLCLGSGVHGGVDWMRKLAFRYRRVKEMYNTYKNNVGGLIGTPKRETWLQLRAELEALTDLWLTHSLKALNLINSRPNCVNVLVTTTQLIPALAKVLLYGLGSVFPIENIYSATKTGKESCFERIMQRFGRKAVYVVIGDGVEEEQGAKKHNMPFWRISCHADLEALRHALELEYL
# Target sequence (Q15475 whole entry, looked up): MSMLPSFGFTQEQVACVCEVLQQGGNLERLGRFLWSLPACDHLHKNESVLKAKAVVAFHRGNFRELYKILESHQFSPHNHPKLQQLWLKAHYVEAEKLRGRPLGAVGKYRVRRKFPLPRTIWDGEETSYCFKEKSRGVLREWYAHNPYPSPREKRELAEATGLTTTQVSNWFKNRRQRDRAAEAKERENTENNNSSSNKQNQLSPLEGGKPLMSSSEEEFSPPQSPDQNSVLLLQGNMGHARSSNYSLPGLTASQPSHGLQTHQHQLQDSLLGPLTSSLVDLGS
#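 GST-Six1 + His-Eya2 (5X stock: 250/500 nM); Tris pH 8.0, 300 mM NaCl, 0.05% BSA, 0.02% Tween 20; GSH donor/Ni acceptor beads; 1 h 37 °C dark; AlphaScreen readout.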
# The depositor's hits bear a star; ? = inconclusive; · = not tested or not shown. Only some compounds are listed: those with a hit (about 18% of all), similar ones and a draw of the others. Unless noted, calls come from the whole dose curve; as a rule, active = well fitted curve in the direction sought with a large enough effect; inconclusive = small, poorly fitted or top-dose-only effect, or another doubt; inactive = no such curve, though single readings can be large; an effect the other way counts as inactive or inconclusive. % is set by controls: 0 for no effect and ±100 for the full control effect.
SMILES,TDP1 cell noCPT,IL1B secr inh,TDP1 cell CPT,CtBP-E1A inh,TDP1 inh,Six1-Eya2 inh
CCCOc1cccc(C(=O)Nc2ccc3c(c2)OCCO3)c1,23µM*,-4,-71%,·,5%,-1
OC[C@@H]1CN(Cc2ccco2)C[C@H](n2cnc3c(N4CCOCC4)ncnc32)O1,13%,-12,6%,6,·,2
CCCCn1c(N)c(N(CC)C(=O)c2cccc(OC)c2)c(=O)[nH]c1=O,-3%,1,8%,-1,-1%,15
CC(=O)N/C(=C/c1ccc2c(c1)OCO2)C(=O)N1CCOCC1,10%,2,11%,14,·,3
O=C(c1ccc2c(c1)N(Cc1ccc(Cl)cc1)C(=O)c1ccccc1S2(=O)=O)N1CCN(c2ccccn2)CC1,23µM*,·,16µM*,·,-1%,·
O=C(CCN1C(=O)S/C(=C\c2ccccc2)C1=O)N1CCCCC1,?,-4,?,-3,·,11
CCSc1nc2ccccc2n1C(=O)Oc1ccccc1,-7%,-7,-3%,5,0%,7
COc1ccccc1N1CCN(C(=O)c2cnc(N3CCCCC3)c3ccccc23)CC1,3.7µM*,·,4.6µM*,·,2%,·
COc1ccc(CNC(=S)Nc2ccc(Br)cc2)cc1,18µM*,21,?,-2,·,-8
CCCCCCCCNCCS(=O)(=O)NCc1ccccc1,16µM*,-52*,?,12,·,7
CCOc1ccc(C(c2c(C)[nH]n(-c3ccccc3)c2=O)c2c(C)[nH]n(-c3ccccc3)c2=O)cc1OC,-18%,·,-14%,·,·,·
COc1ccc(CCNC2CC(=O)N(CCc3ccccc3)C2=O)cc1 (stereo unspecified),-15%,9,-18%,1,-1%,3
CC(C)Cn1c(=O)c(C(=O)NCc2ccc3c(c2)OCO3)c(O)c2ccccc21,?,34,23µM*,·,·,6
COc1ccc(S(=O)(=O)N2CCN(C3Cc4ccccc4C3)CC2)cc1,?,0,-14%,0,-1%,3
COc1cc(NC(=O)CCc2c(C)nc3cc(-c4ccccc4)nn3c2C)cc(OC)c1OC,21µM*,·,?,·,1%,·
COc1ccc(C(=O)OCC(=O)NCCCc2ccccc2)c(OC)c1,3%,-3,-20%,-5,·,2
CCC(Oc1ccccc1)C(=O)OCC(=O)N(CC)c1c(N)n(Cc2ccccc2)c(=O)[nH]c1=O (stereo unspecified),6%,9,6%,5,5%,0
CC(C)CCn1c(/C=C/c2ccccc2)nc2ccccc21,12µM*,·,16µM*,·,·,·
Cn1nc(-c2ccccc2F)c2cc(C(=O)NCc3ccc(Cl)cc3)sc21,16µM*,·,?,·,4%,·
C=CCn1c(=O)c(C(=O)NCCc2ccccc2)c(O)c2ccccc21,?,12,21µM*,11,·,30
Cc1cccc(-c2nc(SCC(=O)NCC3CCCO3)c3c(=O)n(C)c(=O)n(C)c3n2)c1 (stereo unspecified),0%,·,-7%,·,3%,·
COc1ccc(NC(c2nnc(-c3ccccc3)o2)c2ccccc2F)cc1Cl (stereo unspecified),-41%,·,-30%,·,8%,·
CC(C)CNC(=O)c1cc([N+](=O)[O-])ccc1N1CCCCC1,23µM*,0,?,·,2%,4

# High-throughput results as filed in PubChem.
